# According to the supplement of paper PMC8728848:
# This excerpt belongs to a sample that is enriched for the strongest signals.
# B1: PEB1 (Campylobacter jejuni), Q0P9X8 (protein)
# chain: MVFRKSLLKLAVFALGACVAFSNANAAEGKLESIKSKGQLIVGVKNDVPHYALLDQATGEIKGFEVDVAKLLAKSILGDDKKIKLVAVNAKTRGPLLDNGSVDAVIATFTITPERKRIYNFSEPYYQDAIGLLVLKEKKYKSLADMKGANIGVAQAATTKKAIGEAAKKIGIDVKFSEFPDYPSIKAALDAKRVDAFSVDKSILLGYVDDKSEILPDSFEPQSYGIVTKKDDPAFAKYVDDFVKEHKNEIDALAKKWGL
# Legend:
# Assay in all cases: glycan array binding signal (z-score within array); higher = stronger binding
# Details in all cases: glycan notation: IUPAC condensed, linker removed
# [1] = biological target: Fuc(a1-2)Gal(b1-4)Glc
# Summary of the method: (§1)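 The binding signal is a Z-score computed within each array. Data were drawn from 3228 arrays in the Consortium for Functional Glycomics database, restricted to those with a known protein sequence. Scores were averaged over arrays of the same protein sequence at different concentrations or buffers, and over linkers, and negative values can be taken as non-binding.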
# [2] = biological target: Fuc(a1-2)Gal(b1-4)GlcNAc6S
# Summary of the method: as §1
# [3] = biological target: Fuc(a1-2)Gal6S(b1-4)GlcNAc
# Summary of the method: as §1
# [4] = biological target: Fuc(a1-2)[GalNAc(a1-3)]Gal(b1-4)GlcNAc(b1-2)Man(a1-3)[Fuc(a1-2)[GalNAc(a1-3)]Gal(b1-4)GlcNAc(b1-2)Man(a1-6)]Man(b1-4)GlcNAc(b1-4)GlcNAc
# Summary of the method: as §1
# [5] = biological target: Fuc(a1-3)[Gal(b1-4)]GlcNAc(b1-2)Man(a1-3)[Fuc(a1-3)[Gal(b1-4)]GlcNAc(b1-2)Man(a1-6)]Man(b1-4)GlcNAc(b1-4)GlcNAc
# Summary of the method: as §1
# [6] = biological target: Fuc(a1-3)[Gal(b1-4)]GlcNAc(b1-4)Gal(b1-4)[Fuc(a1-3)]GlcNAc
# Summary of the method: as §1
# [7] = biological target: Gal(a1-3)Gal(b1-3)[Fuc(a1-4)]GlcNAc(b1-2)Man(a1-3)[Gal(a1-3)Gal(b1-3)[Fuc(a1-4)]GlcNAc(b1-2)Man(a1-6)]Man(b1-4)GlcNAc(b1-4)GlcNAc
# Summary of the method: as §1
# [8] = biological target: Gal(a1-4)Gal(b1-4)GlcNAc(b1-2)Man(a1-3)[Gal(a1-4)Gal(b1-4)GlcNAc(b1-2)Man(a1-6)]Man(b1-4)GlcNAc(b1-4)GlcNAc
# Summary of the method: as §1
# [9] = biological target: Gal(b1-2)Gal
# Summary of the method: as §1
# [10] = biological target: Gal(b1-3)[Fuc(a1-4)]GlcNAc(b1-2)Man(a1-3)[Gal(b1-3)[Fuc(a1-4)]GlcNAc(b1-2)Man(a1-6)]Man(b1-4)GlcNAc(b1-4)GlcNAc
# Summary of the method: as §1
# [11] = biological target: Gal(b1-3)[Neu5Ac(a2-6)]GalNAc
# Summary of the method: as §1
# [12] = biological target: Gal(b1-4)GlcNAc(b1-2)Man(a1-3)[Gal(b1-4)GlcNAc(b1-2)Man(a1-6)]Man(b1-4)GlcNAc(b1-4)[Fuc(a1-6)]GlcNAc
# Summary of the method: as §1
# [13] = biological target: Gal(b1-4)GlcNAc(b1-3)Gal(b1-3)GlcNAc
# Summary of the method: as §1
# [14] = biological target: Gal(b1-4)GlcNAc(b1-3)Gal(b1-4)Glc
# Summary of the method: as §1
# [15] = biological target: Gal(b1-4)GlcNAc(b1-6)Gal(b1-4)GlcNAc
# Summary of the method: as §1
# [16] = biological target: Gal3S(b1-4)Glc
# Summary of the method: as §1
# [17] = biological target: Gal3S(b1-4)[Fuc(a1-3)]Glc6S
# Summary of the method: as §1
# [18] = biological target: GalNAc(b1-4)GlcNAc(b1-2)Man(a1-3)[GalNAc(b1-4)GlcNAc(b1-2)Man(a1-6)]Man(b1-4)GlcNAc(b1-4)GlcNAc
# Summary of the method: as §1
# [19] = biological target: GlcNAc(a1-4)Gal(b1-4)GlcNAc
# Summary of the method: as §1
# [20] = biological target: Kdn(a2-3)Gal(b1-4)[Fuc(a1-3)]GlcNAc
# Summary of the method: as §1
# [21] = biological target: Man(a1-2)Man(a1-6)[Man(a1-3)]Man(a1-6)[Man(a1-2)Man(a1-2)Man(a1-3)]Man
# Summary of the method: as §1
# [22] = biological target: Neu5Ac(a2-3)Gal(b1-3)GlcNAc(b1-3)Gal(b1-4)GlcNAc
# Summary of the method: as §1
# [23] = biological target: Neu5Ac(a2-3)Gal(b1-3)[Fuc(a1-4)]GlcNAc(b1-3)Gal(b1-4)[Fuc(a1-3)]GlcNAc
# Summary of the method: as §1
# [24] = biological target: Neu5Ac(a2-3)Gal(b1-4)GlcNAc(b1-3)Gal(b1-4)[Fuc(a1-3)]GlcNAc
# Summary of the method: as §1
# [25] = biological target: Neu5Ac(a2-3)Gal(b1-4)[Fuc(a1-3)]GlcNAc(b1-3)Gal(b1-4)GlcNAc
# Summary of the method: as §1
# [26] = biological target: Neu5Ac(a2-3)Gal(b1-4)[Fuc(a1-3)]GlcNAc(b1-3)GalNAc
# Summary of the method: as §1
# [27] = biological target: Neu5Ac(a2-3)Gal(b1-4)[Fuc(a1-3)]GlcNAc(b1-6)[Neu5Ac(a2-3)Gal(b1-3)]GalNAc
# Summary of the method: as §1
# [28] = biological target: Neu5Ac(a2-3)GalNAc(b1-4)GlcNAc
# Summary of the method: as §1
# [29] = biological target: Neu5Ac(a2-3)[GalNAc(b1-4)]Gal(b1-4)GlcNAc(b1-3)GalNAc
# Summary of the method: as §1
# [30] = biological target: Neu5Ac(a2-3)[Neu5Ac(a2-6)]GalNAc
# Summary of the method: as §1
# [31] = biological target: Neu5Ac(a2-6)Gal(b1-4)GlcNAc(b1-2)Man(a1-6)Man(b1-4)GlcNAc(b1-4)GlcNAc
# Summary of the method: as §1
# [32] = biological target: Neu5Ac9Ac(a2-3)Gal(b1-3)GlcNAc
# Summary of the method: as §1
# [33] = biological target: Neu5Gc(a2-3)Gal(b1-3)[Fuc(a1-4)]GlcNAc
# Summary of the method: as §1
# [34] = biological target: Neu5Gc(a2-6)Gal(b1-4)GlcNAc
# Summary of the method: as §1
binder,measurement,setting,value
B1,glycan array binding signal (z-score),[1],-0.354
same,glycan array binding signal (z-score),[2],-0.084
same,glycan array binding signal (z-score),[3],0.768
same,glycan array binding signal (z-score),[4],1.37
same,glycan array binding signal (z-score),[5],-0.842
same,glycan array binding signal (z-score),[6],0.229
same,glycan array binding signal (z-score),[7],3.87
same,glycan array binding signal (z-score),[8],3.37
same,glycan array binding signal (z-score),[9],0.469
same,glycan array binding signal (z-score),[10],4.54
same,glycan array binding signal (z-score),[11],-0.718
same,glycan array binding signal (z-score),[12],0.818
same,glycan array binding signal (z-score),[13],0.014
same,glycan array binding signal (z-score),[14],-0.613
same,glycan array binding signal (z-score),[15],-1.39
same,glycan array binding signal (z-score),[16],-1.26
same,glycan array binding signal (z-score),[17],0.849
same,glycan array binding signal (z-score),[18],4.17
same,glycan array binding signal (z-score),[19],0.303
same,glycan array binding signal (z-score),[20],-0.113
same,glycan array binding signal (z-score),[21],-0.547
same,glycan array binding signal (z-score),[22],-0.813
same,glycan array binding signal (z-score),[23],0.311
same,glycan array binding signal (z-score),[24],-0.941
same,glycan array binding signal (z-score),[25],3.14
same,glycan array binding signal (z-score),[26],8.24
same,glycan array binding signal (z-score),[27],3.1
same,glycan array binding signal (z-score),[28],-0.108
same,glycan array binding signal (z-score),[29],-0.77
same,glycan array binding signal (z-score),[30],-0.361
same,glycan array binding signal (z-score),[31],1.09
same,glycan array binding signal (z-score),[32],-0.504
same,glycan array binding signal (z-score),[33],-0.646
same,glycan array binding signal (z-score),[34],0.988
